Source: PubChem BioAssay
The list is not random: actives were taken first. Their share in the collection is about 4.7%.
proKLK7 act – activates the human kallikrein-7 zymogen. purified proKLK7, EDANS-DABCYL substrate fluorescence; 100% is mature enzyme control, 0% vehicle. activation, % at 7 µM. 370,000 compounds, 0.9% hits. P49862;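 active = activation above the mean of all tested compounds plus 3 SD, computed per campaign excluding outliers beyond control limits, cut at about 13% in these data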
Target sequence (P49862 whole entry, looked up): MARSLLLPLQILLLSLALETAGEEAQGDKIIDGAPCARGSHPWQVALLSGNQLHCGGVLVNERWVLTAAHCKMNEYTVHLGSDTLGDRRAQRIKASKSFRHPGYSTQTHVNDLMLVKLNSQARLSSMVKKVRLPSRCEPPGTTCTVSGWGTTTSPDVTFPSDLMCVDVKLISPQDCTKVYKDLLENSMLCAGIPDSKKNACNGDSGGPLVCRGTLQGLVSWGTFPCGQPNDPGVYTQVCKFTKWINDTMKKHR
rCAG RNA binder – molecules binding r(CAG) RNA repeats. r(CAG) RNA repeat, TO-PRO-1 dye displacement fluorescence. inhibition, % at 3 µM. 370,000 compounds, 1.3% hits;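 active = inhibition above the plate cutoff, the mean of all test compounds on that plate plus 3 SD, cut at about 35% in these data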;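 note: higher means more dye released from RNA so lower well fluorescence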
ADAM17 inh – inhibits human ADAM17; recombinant ADAM17, EDANS/DABCYL FRET peptide cleavage; 370,000 compounds, 0.83% hits; inhibition, % at 6.95 µM; AID 720648;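 active = inhibition above the mean of compounds lying between control limits plus 3 SD, set per campaign, cut at about 8.5% in these data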
MPTP block – blocks calcium-induced mitochondrial swelling; isolated mouse mitochondria, Ca2+ swelling absorbance, 30 min; inhibition, % at 10 µM; 360,000 compounds, 1.4% hits; AID 602449;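 active = inhibition of 50% or more, scaled per plate between neutral and stimulator controls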
ADAM10 inh – ADAM10 inhibition, QFRET primary screen | recombinant ADAM10, EDANS/DABCYL FRET peptide cleavage, 3 h | inhibition, % at 7 µM | 370,000 compounds, 0.62% hits;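 active = inhibition above a per-campaign cutoff equal to the mean of compounds falling between control-based bounds plus 3 SD, cut at about 20% in these data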
DSG3 Ab inh – inhibitors of pemphigus antibody binding to human desmoglein-3 | DSG3-coupled beads, scFv-anti-DSG3-GFP binding, flow cytometry; stronger effect = lower value | binding (percent of control), % at 10 µM | 310,000 compounds, 0.48% hits | AID 588358;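 active = binding more than 3 SD below its plate's average and above zero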
rCAG bind conf – r(CAG) RNA repeat binding, confirmation; shares compounds with rCAG RNA binder; TO-PRO-1 dye displacement fluorescence; inhibition, % at 3 µM; 4,300 compounds, 70% hits; AID 652065;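 active = inhibition above a per-plate cutoff, the mean inhibition of sample wells plus 3 SD, cut at about 35% in these data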;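 note: loss of TO-PRO-1 fluorescence as compound displaces dye from 1x1 AA loop RNA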
DNA CAG counter – disrupts DNA CAG TO-PRO-1 complex, flagging rCAG hits | shares compounds with rCAG RNA binder | d(CAG) DNA oligo TO-PRO-1 dye displacement, fluorescence | inhibition, % at 3 µM | 4,300 compounds, 94% hits | AID 652068;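 active = inhibition above its plate's cutoff, the mean test-well inhibition plus 3 SD, cut at about 4.8% in these data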;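 note: hits displace the dye from DNA and so lower well fluorescence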
dCAG dye DR – DNA CAG dye complex inhibition, dose response counter-screen; shares compounds with rCAG RNA binder; DNA CAG/GTC duplex TO-PRO-1 dye displacement fluorescence; IC50, µM; 250 compounds, 20% hits; in the data active = IC50 below about 10 µM
Of the large screens only hits and unclear results are named; the others gave an inactive call (follow-up assays come after a bar, where shown); ! = a repeat was not active.

N=C1/C(=C\c2ccc(OC(=O)c3ccccc3Cl)cc2)C(=O)N=C2SC(N3CCOCC3)=NN12	rCAG RNA binder 37 | rCAG bind conf 63 | DNA CAG counter 27
O=C(NC(=S)NCc1ccco1)c1cccc(Cl)c1	none (no result: DSG3 Ab inh)
C[C@H](CCC(=O)O)[C@H]1CC[C@H]2[C@@H]3CC[C@@H]4C[C@H](O)CC[C@]4(C)[C@H]3C[C@H](O)[C@]12C	rCAG RNA binder 37! | rCAG bind conf 40 | DNA CAG counter 6.7
COC(=O)c1sc(N2C(=O)C(O)=C(C(=O)c3ccc(C)o3)C2c2cc(OC)ccc2OC)nc1C (centres undefined)	rCAG RNA binder 44 (no result: DSG3 Ab inh) | rCAG bind conf 60 | DNA CAG counter 18
COc1ccccc1N1CCN(C(=O)Cc2c(C(=O)O)[nH]c3ccc(Cl)cc23)CC1	rCAG RNA binder 39 | rCAG bind conf 42 | DNA CAG counter 11
O=C(CSc1nnc(-c2cccs2)o1)c1cccs1	none
Cc1cc(C(F)(F)F)c2c(C)nn(CCc3nn[nH]n3)c2n1	none
Cc1ccc([C@@H]2CC=C(C(=O)O)[C@H](c3ccc(F)cc3)N2S(=O)(=O)c2ccc(C)cc2)cc1	rCAG RNA binder 54.3 | rCAG bind conf 61.4 | DNA CAG counter 24.1
CCOC(=O)N1CCc2c(sc(NC(=O)c3ccc(S(=O)(=O)N4CCCC4)cc3)c2C#N)C1	rCAG RNA binder 84 | rCAG bind conf 57 | DNA CAG counter 19
Cc1coc2c(C)c3oc(=O)c(CCC(=O)NCCCN4CCCC4=O)c(C)c3cc12	none
COc1ccc(N2CCN(CCCn3cnc4c(OC)ncnc43)CC2)cc1	none
CCOC(=O)C1=C(N)n2c(s/c(=C/c3ccco3)c2=O)=C(C(=O)OC)C1c1ccco1 (centres undefined)	rCAG RNA binder 57 | rCAG bind conf inactive | DNA CAG counter 14
CCOC(=O)N(C)c1c(CC)nc2c(OCc3ccc(C(F)(F)F)cc3)cccn12	none (no result: DSG3 Ab inh)
Nc1ncnc2oc(-c3ccco3)c(-c3ccco3)c12	rCAG RNA binder 68, DSG3 Ab inh 52 | rCAG bind conf inactive | DNA CAG counter 16
CCc1ccc([C@@H]2CC=C(C(=O)O)[C@H](c3ccc(F)cc3)N2S(=O)(=O)c2ccc(C)cc2)cc1	rCAG RNA binder 80.1 | rCAG bind conf 62.1 | DNA CAG counter 24.2
CCc1ccc(N=C2NC(=O)/C(=C/c3ccc(OCC(=O)O)cc3)S2)cc1	rCAG RNA binder 49 | rCAG bind conf 40 | DNA CAG counter 10
CCOc1ccc(Cn2c(O)cc(=O)[nH]c2=O)cc1	rCAG RNA binder 47 | rCAG bind conf inactive | DNA CAG counter inactive
O=C(O)CN1C(=O)/C(=C/c2ccc(SCc3ccccc3)o2)SC1=S	rCAG RNA binder 40.7 | rCAG bind conf 59.4 | DNA CAG counter 31.4
CCOc1ccc(S(=O)(=O)Nc2nc3ccccc3nc2Cl)cc1	none
Nc1ccn([C@@H]2O[C@H](C(=O)N3CCN(C(=O)N4CCCCC4)CC3)[C@@H](O)[C@H]2O)c(=O)n1	none (no result: MPTP block, DSG3 Ab inh)
COCC(C)n1c(SCC(=O)Nc2cccnc2Cl)nc2ccccc2c1=O (centres undefined)	none
Cc1ccc(-c2nn(-c3ccccc3)cc2/C=N/NS(=O)(=O)c2ccccc2)cc1	rCAG RNA binder 37.1 | rCAG bind conf 41.1 | DNA CAG counter 13.7
COc1ccc(-c2c(C(=O)c3ccc(Br)cc3)[nH]c(N)c2C(=O)NCCc2c[nH]c3ccccc23)cc1OC	none (no result: MPTP block, DSG3 Ab inh)
Cc1cc(NC(=O)c2cc(-c3ccccc3Cl)nc3ccccc23)no1	none
O=C(O)CCN1C(=O)/C(=C\c2cccc(Oc3ccccc3)c2)SC1=S	rCAG RNA binder 61.8 | rCAG bind conf 77.8 | DNA CAG counter 34.8
O=C(O)CC/C(=N\Nc1ccccc1[N+](=O)[O-])c1cccs1	none (no result: proKLK7 act, rCAG RNA binder, ADAM17 inh, ADAM10 inh)
COc1ccc(N2CCC(CNC(=O)Nc3cccc(OC)c3)C2)cc1 (centres undefined)	none
Fc1ccc(-c2n[nH]c(=S)n2N=Cc2ccc(OCc3ccccc3)cc2)cc1	rCAG RNA binder 67 (no result: MPTP block, DSG3 Ab inh) | rCAG bind conf 47 | DNA CAG counter 17
O=C(COc1ccccc1F)Nc1cc(S(=O)(=O)Nc2cccc(Cl)c2)ccc1O	rCAG RNA binder 63.8 | rCAG bind conf 55.6 | DNA CAG counter 21.8
Cc1cc(NC(=O)CSc2nc3cc(Cl)ccc3s2)no1	none
O=C(CCCN1C(=O)/C(=C/c2ccccc2Cl)SC1=S)NNC(=O)c1ccccc1	none
COc1cccc(-n2c(SCc3cc(=O)oc4cc(O)c(O)cc34)nc3ccccc3c2=O)c1	rCAG RNA binder 65 | rCAG bind conf 70 | DNA CAG counter 33
O=C(NN=Cc1ccc(O)cc1)c1ccccc1NS(=O)(=O)c1cccs1	none
Cc1nc(N2CCC(C)CC2)c2c(C)c(C(=O)Nc3ccc(C)c(F)c3)sc2n1	none
CC(C)c1ccc(CNc2ccc([N+](=O)[O-])cn2)cc1	none
O=C(N/N=C/c1ccco1)c1cc(-c2ccccc2)nc2ccccc12	none
Cc1ccc(NC(=O)CN(C)C(=O)Cn2ccsc2=N)cc1	none
Cc1cc(C)n2c(SC/C(O)=C(\C#N)c3nc4ccccc4[nH]3)nnc2n1	rCAG RNA binder 37 | rCAG bind conf 37 | DNA CAG counter 17
COc1cc(/C=C2\SC(=S)N(CCCCC(=O)O)C2=O)ccc1OS(=O)(=O)c1ccc(C)cc1	rCAG RNA binder 79 | rCAG bind conf 80 | DNA CAG counter 44
CCOc1cc(/C=N/NC(=O)C(N)=O)cc(Br)c1O	rCAG RNA binder 36 | rCAG bind conf inactive | DNA CAG counter inactive
CCN(CC)S(=O)(=O)c1ccc(N2CCOCC2)c(NS(=O)(=O)c2ccc(Cl)s2)c1	rCAG RNA binder 44 | rCAG bind conf 39 | DNA CAG counter 10
N#Cc1cccnc1N1CCN(C(C(=O)NC2CCCC2)c2ccco2)CC1 (centres undefined)	none (no result: DSG3 Ab inh)
OCCCNc1ncnc2c1cnn2-c1ccc(Cl)cc1	none
O=[N+]([O-])c1cc2no[n+]([O-])c2cc1N1CCCCC1	rCAG RNA binder 44 | rCAG bind conf inactive | DNA CAG counter inactive
COc1ccc(NS(=O)(=O)c2ccc3c(c2)[C@H]2C=CC[C@H]2[C@@H](c2ccc(C(=O)O)cc2)N3)cc1	rCAG RNA binder 96 | rCAG bind conf 92 | DNA CAG counter 67
COc1ccc(C(=O)C(=O)N2CCN(S(=O)(=O)c3cccc4c(N(C)C)cccc34)CC2)cc1OC	none (no result: MPTP block, DSG3 Ab inh)
COc1ccc(-c2csc(Nc3ccc(S(=O)(=O)Nc4cc(C)on4)cc3)n2)cc1	rCAG RNA binder 73 | rCAG bind conf 72 | DNA CAG counter 36
